# According to PubChem BioAssay (NCATS):
# Results filed as inconclusive are left out. Where a call stands in place of a potency, no number is given. A number with no mark means an inactive call. Calls of active or inactive are those of the source. Calls follow the shape of the full dose curve. Starred links: 1 amine or outer side, 2 acyl side, 3 side chain; linkers in the order of their positions; H or OH if unused. Positions of bridges follow the written chain, without caps; N, C: chain ends. Non-standard residues stand in square brackets, D forms with d. Residues, ends and D or L forms follow the SMILES beside them. ξ: configuration not given here. *: point of attachment. ΔAla(3-NHCONH2) = NC(=O)NC=C(N)C(=O)O; X1 = NC1=NCCC(C(N[*:1])C(=O)[*:2])N1; ξβ3hOrn = NCCCC(N)CC(=O)*; Dap = NC[CH](N)C(=O)O
# Columns and labels:
# [1] = Primary qHTS for inhibitors of SARS-S pseudo-typed particle cell entry (AID 1479145); settings: SARS-S pseudotyped particle cell entry, luciferase reporter; series mostly up to 57.1 µM; also: nearly all actives have a fitted effect of over 45% in size; also: potency is read from the fitted curve at half-maximal effect
# [2] = Primary qHTS for Huh7 cytotoxicity: counterscreen for inhibitors of MERS-S pseudotyped particle cell entry (AID 1479147); settings: cell viability read-out; series mostly up to 57.1 µM; also: potency is read from the fitted curve at half-maximal effect
# [3] = Primary qHTS for inhibitors of MERS-S pseudo-typed particle cell entry (AID 1479149); settings: MERS-S pseudotyped particle entry, luciferase; series mostly up to 57.1 µM; also: nearly all actives have a fitted effect of over 60% in size; also: potency is read from the fitted curve at half-maximal effect
# [4] = Primary qHTS for Vero E6 cytotoxicity: counterscreen for inhibitors of SARS-S pseudo-typed particle cell entry (AID 1479150); settings: cell viability; series mostly up to 57.1 µM
smiles,measurement,setting,value
CCOc1ccc2ccccc2c1C(=O)N[C@@H]1C(=O)N2[C@@H]1SC(C)(C)[C@@H]2C(=O)O,Potency,[1],inactive
same,Potency,[2],inactive
same,Potency,[3],inactive
same,Potency,[4],inactive
O=C(O)P(=O)(O)O,Potency,[1],inactive
same,Potency,[2],inactive
same,Potency,[3],inactive
same,Potency,[4],inactive
CC(C)Nc1cccnc1N1CCN(C(=O)c2cc3cc(NS(C)(=O)=O)ccc3[nH]2)CC1,Potency,[1],inactive
same,Potency,[2],inactive
same,Potency,[3],inactive
N=c1nc(N2CCCCC2)cc(N)n1O,Potency,[1],inactive
same,Potency,[2],inactive
same,Potency,[3],inactive
same,Potency,[4],inactive
NCCCC(N)CC(=O)NCC1NC(=O)C(CO)NC(=O)C(N)CNC(=O)C(C2CCN=C(N)N2)NC(=O)C(=CNC(N)=O)NC1=O (stereo not drawn) (H-[Dap]S[Dap](ξβ3hOrn)[ΔAla(3-NHCONH2)][X1]; lactam 1-C; configuration not given here),outcome,[1],inactive [at 0.573 µM]
same,"activity change, negative = cytotoxicity",[2],3.81% [at 0.573 µM]
same,outcome,[3],inactive [at 0.573 µM]
same,outcome,[4],inactive [at 0.573 µM]
O=C1C(=O)c2ccccc2C(O)=C1C1CCC(c2ccc(Cl)cc2)CC1 (centres undefined),Potency,[1],0.891 µM (active)
same,Potency,[2],inactive
same,Potency,[3],22.4 µM (active)
Cc1nc(-c2ccc(OCC(C)C)c(C#N)c2)sc1C(=O)O,Potency,[1],inactive
same,Potency,[2],inactive
same,Potency,[3],inactive
CC(C)Oc1ccc2c(=O)c(-c3ccccc3)coc2c1,Potency,[1],inactive
CN(C)CCCN1c2ccccc2CCc2ccc(Cl)cc21,Potency,[1],28.2 µM (active)
same,Potency,[2],inactive
same,Potency,[3],11.2 µM (active)
same,Potency,[4],inactive
O=C1c2c(O)ccc(O)c2C(=O)c2c(NCCNCCO)ccc(NCCNCCO)c21,Potency,[1],inactive
same,Potency,[2],25.1 µM (active)
CC1(C)NC(=O)N(c2ccc([N+](=O)[O-])c(C(F)(F)F)c2)C1=O,Potency,[1],35.5 µM (active)
same,Potency,[2],inactive
